# Test results reported in the supplement of paper PMC6555819.
# Key:
# Assay in all cases: PBM binding z-score (relative to random genomic background probes); higher = stronger binding; sequences stand for … in GC…GCGATTGACAGCGTAGAATGAAGG
# [1] = system: FXR:RXRa (NR concentration 270 nM, RXRa partner concentration 90 nM)
# In short: (§1)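 Binding buffer was PBS pH 7.4 with 2% milk, 0.02% Triton X-100, 1 mM DTT, 0.2 mg/mL BSA and 0.4 mg/ml salmon testes DNA. In it, ligand-free nuclear receptor dimers were incubated 1 h on custom Agilent 4×180K protein-binding microarrays carrying double-stranded probes. Antibodies against each partner (one per run) detected binding, and z-scores were calculated against random background probes after regression normalization of scanned fluorescence.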
# [2] = system: LXRa:RXRa (NR concentration 270 nM, RXRa partner concentration 90 nM)
# In short: as §1
# [3] = system: LXRa homodimer (NR concentration 270 nM)
# In short: as §1
# [4] = system: LXRb:RXRa (NR concentration 270 nM, RXRa partner concentration 90 nM)
# In short: as §1
# [5] = system: LXRb homodimer (NR concentration 270 nM)
# In short: as §1
# [6] = system: PPARa:RXRa (NR concentration 270 nM, RXRa partner concentration 90 nM)
# In short: as §1
# [7] = system: PPARg:RXRa (NR concentration 180 nM, RXRa partner concentration 90 nM)
# In short: as §1
# [8] = system: PPARg:RXRa 270nM:90nM, anti-RXR (NR concentration 270 nM, RXRa partner concentration 90 nM)
# In short: as §1
# [9] = system: PPARg:RXRa 30nM:10nM, anti-RXR (NR concentration 30 nM, RXRa partner concentration 10 nM)
# In short: as §1
# [10] = system: PPARg:RXRa 90nM:30nM, anti-RXR (NR concentration 90 nM, RXRa partner concentration 30 nM)
# In short: as §1
# [11] = system: PPARg:RXRa DBDmut IVT, anti-RXR (DBD mutation: RXRa K156A/R161A, NR concentration 270 nM, RXRa partner concentration 90 nM)
# In short: as §1
# [12] = system: PPARg:RXRa IVT, anti-PPARg (NR concentration 270 nM, RXRa partner concentration 90 nM)
# In short: as §1
# [13] = system: PPARg DBDmut:RXRa IVT, anti-PPARg (DBD mutation: PPARg1 K132A/R137A, NR concentration 270 nM, RXRa partner concentration 90 nM)
# In short: as §1
# [14] = system: PPARg DBDmut IVT, anti-PPARg (DBD mutation: PPARg1 K132A/R137A, NR concentration 270 nM)
# In short: as §1
# [15] = system: PPARg homodimer (NR concentration 180 nM)
# In short: as §1
# [16] = system: PXR:RXRa (NR concentration 270 nM, RXRa partner concentration 90 nM)
# In short: as §1
# [17] = system: PXR homodimer (NR concentration 270 nM)
# In short: as §1
# [18] = system: RARa:RXR (NR concentration 270 nM, RXRa partner concentration 90 nM)
# In short: as §1
# [19] = system: RARa homodimer (NR concentration 270 nM)
# In short: as §1
# [20] = system: RARb:RXRa (NR concentration 270 nM, RXRa partner concentration 90 nM)
# In short: as §1
Sequence,PBM binding z-score [1],PBM binding z-score [2],PBM binding z-score [3],PBM binding z-score [4],PBM binding z-score [5],PBM binding z-score [6],PBM binding z-score [7],PBM binding z-score [8],PBM binding z-score [9],PBM binding z-score [10],PBM binding z-score [11],PBM binding z-score [12],PBM binding z-score [13],PBM binding z-score [14],PBM binding z-score [15],PBM binding z-score [16],PBM binding z-score [17],PBM binding z-score [18],PBM binding z-score [19],PBM binding z-score [20]
AGCCAAAGTTCACTAGGTAACGTAAGATTCAGCT,4.84,4.92,2.67,2.81,0.629,4.51,5.95,5.78,3.24,5.12,2.5,4.42,0.974,0.266,2.28,3.96,2.4,2.78,0.158,4.68
GCTCGGAGGACATGGTCAGAGCTTTGTCCGTAGA,-0.823,-0.697,-0.873,-1.01,-1.56,-0.666,-0.763,-0.775,-1.35,-1.09,-0.304,-0.659,-2.23,-2.05,-2.26,-0.77,-0.911,-0.833,-1.56,0.679
CCTACTGGGCCATCAGGCCATTGATATCAACGTT,0.133,-0.192,-0.106,-0.246,-0.678,0.569,1.16,1.79,0.105,0.915,3.85,3.8,-0.657,-0.731,0.142,-0.281,-0.336,-0.428,-0.00311,0.28
TCTTTTAGATCAAAGGTTAAGAAAGCCGAAGCCT,1.68,2.05,0.26,2.19,0.802,4.08,6.36,6.92,6.34,7.4,2.09,3.01,1.08,1.12,1.05,2.05,0.154,2.88,0.435,2.07
TCGAGTTGGTCACGGAGGTCACACACGACGGGTA,3.27,3.24,1.8,3.05,-0.188,3.87,3.18,3.36,1.82,2.63,0.979,2.98,0.179,0.0233,2.35,4.79,1.32,4.55,0.63,3.84
TCTAGTTGGTCAAAGGTCATACACTCGAAATGCG,5.83,6.03,4.66,5.62,2.02,6.59,10.8,9.47,9.65,10.2,3.45,5.82,1.78,2.27,4.5,6.04,3.03,7.27,3.78,4.73
TCCTGTAGATCAACAGGAGGTTAAGAAAGATCGA,-0.0851,1.1,0.0543,0.973,-0.977,1.28,-0.00253,1.25,2.01,1.49,0.771,0.245,-0.0559,0.308,0.0427,0.654,-0.17,1.02,-0.715,0.535
CGAACTAGATCATTGACAGGACAGTGAATAGTAA,-0.0761,-0.268,0.18,-0.274,-0.0892,0.0131,0.572,-0.333,0.0975,0.113,1.8,0.856,0.569,0.266,0.538,0.285,-0.0589,0.3,0.92,0.0179
GCATGTAGGTAATACAAGGTGAAAGTCCGATTGT,0.127,1.13,0.162,0.172,-0.45,1.62,1.34,1.52,0.458,0.981,4.42,4.28,0.0664,0.517,0.562,0.369,0.257,1.52,0.17,0.218
CTACCAAGGTGAACAAGGTCGTTGAGTACTATTC,1.64,1.36,0.0569,1.83,-0.22,2.53,1.04,1.24,0.0413,0.542,2.21,2.45,-0.822,-0.624,0.759,3.07,6.86,2.48,0.402,2.24
AGAATCAGGTTATTAAGATCAGGGAATTGCGGTC,0.5,0.587,0.33,0.473,0.697,1.16,0.693,1.04,0.466,0.97,2.96,2.28,0.999,0.854,1.29,0.516,0.602,0.644,1.45,1
ATCTCTAGGGAAGACTCAGTTCAGTGAAGAACGC,-0.235,0.0835,0.196,-0.00503,0.414,-0.566,-0.0585,-0.317,-0.477,-0.307,0.54,0.0201,0.66,0.331,0.641,0.582,1.3,-0.127,0.457,-0.0542
CATACAGGGTCAGCTAGGCCCGAGTAGGGACGGC,4.65,3,-0.329,1.95,0.134,4.15,2.95,2.99,0.725,1.72,0.974,2.05,0.221,0.342,1.66,2.1,-0.596,3.11,0.256,4.08
CCTACTGGGCCATTCAGAGGTAATTGATCATATG,-0.331,-0.32,-0.381,-0.312,-0.992,0.524,0.262,0.25,-0.481,-0.189,3.91,3.26,-0.325,-0.711,-0.319,-0.537,-0.389,-0.179,-0.252,0.178
